About 83,000 compounds went through this panel and 20% of them were active in at least one assay; those are over-represented in the sample as a whole.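 Negative percent growth values reflect cell death: -40 means 40% of the cells present at the start died, and -100 means all died.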 Values without a mark were called inactive. Activity calls are given as the source filed them. How the source made its calls: active means growth percent below 10; inactive means the rest.
tested on: DU-145 prostate; assay: NCI-60 one-dose screen, 48 h (100 = growth as untreated, 0 = no growth, -100 = all killed); details: 10 µM unless noted

| SMILES | growth |
| --- | --- |
| CCOC(=O)c1ccc[nH]1 | 116% |
| COc1cc(Cc2cc(-c3ccccc3)nn(Cc3ccccc3)c2=O)cc(OC)c1OC | 77.7% |
| O=C(Nc1ccc(Nc2ccncc2)cc1)c1ccc(Nc2ccnc3ccc([N+](=O)[O-])cc23)cc1 | 103% |
| C[C@H]1[C@H](C)CC[C@]2(C(=O)NCCNCCN)CC[C@]3(C)C(=CC[C@@H]4[C@@]5(C)CCC(=O)C(C)(C)[C@@H]5CC[C@]43C)[C@H]12 | 51.6% |
| COc1ccc(C/C(C)=C(\c2ccc(Cl)cc2)c2ccc(OCCN3CCCC3)cc2)cc1 | 98.5% |
| CCOc1ccc(NC(=O)Nc2ccc(OCC)cc2)cc1 | 106% |
| Cc1ccc(NC(=O)c2cc3ccccc3cc2O)c(C)c1 | 96.3% |
| COC(=O)c1c2c(c[n+]([O-])c1C)C(=O)C=C(NCc1ccccc1)C2=O | -94.7% (active) |
| C=C1C(=O)O[C@H]2[C@H]1CC/C(CNC(=O)Cc1c[nH]c3ccccc13)=C\CC[C@@]1(C)O[C@@H]21 | 26.5% |
| C#CCOc1ccc2nc(CCl)c(Cl)c(Nc3cccc(C(F)(F)F)c3)c2c1 | 72% |
| O=C1/C(=C/c2cccc(Br)c2)COc2ccc(O)cc21 | 69.7% |
| CCN(CC)CCOc1ccc(/C(=C(\C)Cc2ccc(OC)cc2)c2ccc(OC(=O)NCc3ccccc3)cc2)cc1 | 78.9% |
| O=C(CCCCCCCC(=O)N1CCCCC1)N1CCCCC1 | 106% |
| Cc1ccc(-c2nc(SCC(=O)N3CCN(c4cc5c(cc4F)c(=O)c(C(=O)O)cn5C4CC4)CC3)nc(Cl)c2C#N)cc1 | 106% |
| CSc1ccc2c3c(n(C[C@H](O)CO)c(=O)c2c1)-c1ccccc1C3=O | 22% |
| Cc1cn(C)cn1 | 107% |
| C#Cc1cccc(Nc2ncnc3cc(NC(=O)CCl)ccc23)c1 | -96.8% (active) |
| O=S(=O)(NCCNc1nccc(-c2c(-c3ccc(F)c(O)c3)nc3sccn23)n1)c1ccc(Cl)cc1 | 44% |
| COc1ccc(C(O)c2cc3c(N)c(C(=O)Nc4cccc5ccccc45)sc3nc2C)cc1 (stereo unspecified) | 1.19% (active) |
| O=C(Nc1cc(Cl)ccc1O)c1ccccc1Nc1ccnc(C(F)(F)F)c1 | 23.8% |
| COc1ccc(/C=C2\c3cc(OC)c(OC)c(OC)c3CC[C@@H]2O)cc1F | 19.5% |
| CCN(CC)C(=O)C1=C(C)NC(=O)NC1c1ccc2c(c1)OCO2 (stereo unspecified) | 113% |
| COc1ccc(C=Nc2c(C(=O)Nc3cccc(Cl)c3C)sc3nc(C)c(C(=O)/C=C/c4ccc(OC)cc4)cc23)cc1 | 14.7% |
| CC(C)(C)c1ccc(S(=O)(=O)Oc2ccc(-c3sc4cc(OS(=O)(=O)c5ccc(C(C)(C)C)cc5)ccc4c3C(=O)c3ccc(OCCN4CCCCC4)cc3)cc2)cc1 | 114% |
| COc1cc(/C=C/c2cc(/C=C/c3ccc(O)c(OC)c3)n(C(=O)Nc3ccc(Cl)cc3)n2)ccc1O | 11.7% |
| O=c1cc(CP(=O)(O)O)c2cc(O)c(-c3ccccc3)cc2o1 | 105% |

Source: PubChem BioAssay (NCI)
